Results filed as inconclusive are left out. Activity calls are given as the source filed them. Unless noted, how the calls were made is not given here.
Columns and labels:
[1] = stimulators of insulin release from INS-1E, primary screen, cell-based, 5 mM glucose, NPC library (AID 1117329;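 active means compound raises insulin release from rat beta cells at 5 mM glucose, no numeric limit stated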); settings: rat INS-1E insulin secretion, at 10 µM, stronger effect = higher value
[2] = growth inhibition of GSK3B-pretreated HCT116 cells – cell-based, CellTiter-Glo, 0.2 to 20 µM (AID 1117336;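 active means compounds lowering colon cancer cell viability after pretreatment blocking the GSK3B kinase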); settings: HCT116 viability after GSK3B inhibitor, at 20 µM, stronger effect = higher value
[3] = inhibition of endothelial tube formation, primary screen, imaging, VEGF stimulated, CD31 staining, tube area, NPC library (AID 1117340;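 active means compound that reduces growth-factor-driven endothelial tube area in a mixed cell culture, no cutoff stated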); settings: VEGF-stimulated ADSC/ECFC co-culture, at 10 µM, stronger effect = higher value
[4] = GLP1 release stimulators, primary, NCI-H716, NPC library (AID 1117341;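 active means compound raises GLP1 secretion from the human gut endocrine cells, with no numeric limit stated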); settings: NCI-H716 cells, at 10 µM, stronger effect = higher value
[5] = HCT116 colon cancer cell growth inhibition, primary screen, CellTiter-Glo luminescence, NPC library (AID 1117342;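 active means compounds that lower survival of HCT116 colon cancer cells in the luminescence readout, no numeric limit stated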); settings: at 20 µM (top of the series)
[6] = reduced SW480 viability measured with CellTiter-Glo, NPC library, primary (AID 1117343;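 active means compounds that lower viability of the colon cancer cells in the luminescence readout, with no numeric limit stated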); settings: CellTiter-Glo luminescence; at 20 µM (top of the series)
[7] = NPC library primary testing for decreased DLD-1 cell viability via CellTiter-Glo (AID 1117346;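 active means compounds that lower survival of DLD-1 colon cancer cells in the luminescence readout, no cutoff given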); settings: DLD-1 viability, CellTiter-Glo luminescence; at 20 µM (top of the series)
[8] = modulation of C. elegans fzo-1 (AID 1259413);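 further: fzo-1 mutant C. elegans worms in liquid wells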; settings: C. elegans fzo-1 modulator screen, mean read-out; stronger effect = higher value
[9] = EMT-state selective cytotoxicity in co-culture – imaging, PC-3E GFP, TEM4-18 mCherry, primary screen (AID 1345086;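 active means compounds killing one labelled cell type while sparing the other, by normalised counts and ratio limits, not self-fluorescent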;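 on all read-outs here: cells exposed to compound for 72 h before imaging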;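 on red/green cell ratio (normalised): normalised mesenchymal count divided by normalised epithelial count so high means epithelial killing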); settings: PC-3E GFP / TEM4-18 mCherry co-culture, imaging cell counts, at 1 µM; for red/green cell ratio (normalised): actives lie on both sides, counts scaled to control wells, 1 = unselective
[10] = viability loss in pontine glioma line – cell-based, SU-DIPG-XIII, MIPE4.0, CellTiter-Glo, qHTS, dose response (AID 1347061; cut-off not given, nearly all actives have AC50 up to about 37 µM;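 further: cells exposed to compound for 48 hours before readout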); settings: CellTiter-Glo ATP luminescence
[11] = viability loss in pontine glioma line – cell-based, SU-DIPG-IV, MIPE4.0, CellTiter-Glo, qHTS, dose response (AID 1347063; cut-off not given, nearly all actives have AC50 up to about 30 µM;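 further: compound exposure lasted 48 hours before the viability readout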); settings: CellTiter-Glo ATP luminescence
[12] = viability loss in pontine glioma line – cell-based, SU-DIPG-XVII, MIPE5.0, CellTiter-Glo, qHTS, dose response (AID 1347060; cut-off not given, nearly all actives have AC50 up to about 26 µM); settings: CellTiter-Glo ATP luminescence
[13] = viability loss in pontine glioma line – cell-based, JHH-DIPG-1, MIPE4.0, CellTiter-Glo, qHTS, dose response (AID 1347062; cut-off not given, nearly all actives have AC50 up to about 27 µM;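 on AC50: cells exposed to compound for two days before readout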); settings: JHH-DIPG-1 viability, CellTiter-Glo ATP luminescence
[14] = viability loss in pontine glioma line – cell-based, SU-DIPG-XIII, MIPE5.0, CellTiter-Glo, qHTS, dose response (AID 1347064; cut-off not given, nearly all actives have AC50 up to about 23 µM); settings: CellTiter-Glo ATP luminescence
[15] = system: Aerobactin synthetase IucA (Klebsiella pneumoniae); test: inhibition of K. pneumoniae IucA enzyme – biochemical, Tocris library, absorbance (AID 1345561); settings: purified IucA enzyme assay, absorbance (OD) read-out; stronger effect = lower value;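 tested at 8 µM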;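 further: 100% = enzyme without compound and 0% = no enzyme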
[16] = measured here: epithelial PC-3E GFP cell survival
[17] = measured here: mesenchymal TEM4-18 mCherry cell survival

| SMILES | insulin secretion stimulation [1] | viability decrease [2] | tube area decrease [3] | GLP1 secretion stimulation [4] | inhibition of viability [5] | viability decrease (inhibition) [6] | viability decrease (inhibition) [7] | mean signal [8] | red/green cell ratio (normalised) [9] | normalised cell number [9, 16] | normalised cell number [9, 17] | outcome [10] | AC50 [11] | outcome [12] | AC50 [10] | outcome [13] | AC50 [13] | outcome [14] | remaining activity [15] | outcome [11] |
| --- | --- | --- | --- | --- | --- | --- | --- | --- | --- | --- | --- | --- | --- | --- | --- | --- | --- | --- | --- | --- |
| COc1cc2nc(N3CCN(C(=O)C4COc5ccccc5O4)CC3)nc(N)c2cc1OC (centres undefined) | -0.7% (inactive) | 100% (active) | 85.3% (active) | 25.7% (active) | 101% (active) | 142% (active) | 103% (active) | 219 (inactive) | 0.65 (inactive) | 1.28 | 0.83 | inactive | – | – | – | – | – | – | – | – |
| Cc1ccnc2c1NC(=O)c1cccnc1N2C1CC1 | -1.6% (inactive) | -14.3% (inactive) | -6.9% (inactive) | -2% (inactive) | 6.5% (inactive) | -13.1% (inactive) | 13.6% (inactive) | 208 (inactive) | 0.79 (inactive) | 1.34 | 1.05 | – | 16.6 µM (active) | – | – | – | – | – | – | – |
| CN1CCC(=C2c3ccccc3CCc3sccc32)CC1 | 6.65% (inactive) | 47.1% (inactive) | 28.1% (inactive) | 5.3% (inactive) | 20.1% (inactive) | 103% (active) | 26.9% (inactive) | 277 (inactive) | 0.85 (inactive) | 1.11 | 0.94 | – | – | inactive | 16.6 µM (active) | – | – | – | – | – |
| CC(C)(C#N)c1cc(Cn2cncn2)cc(C(C)(C)C#N)c1 | 2.3% (inactive) | -0.4% (inactive) | -11.4% (inactive) | 2.1% (inactive) | -5.9% (inactive) | 45.5% (inactive) | 0.55% (inactive) | 266 (inactive) | 1.37 (inactive) | 0.74 | 1.02 | inactive | – | inactive | – | inactive | – | – | – | – |
| CCOC(=O)[C@H](CCc1ccccc1)N[C@@H](C)C(=O)N1[C@H](C(=O)O)C[C@@H]2CCC[C@@H]21 | 1.25% (inactive) | 13.8% (inactive) | -11% (inactive) | 2.1% (inactive) | 6.1% (inactive) | -19% (inactive) | -0.3% (inactive) | 226 (inactive) | 0.83 (inactive) | 1.1 | 0.91 | – | 5.9 µM (active) | – | 8.33 µM (active) | – | 16.6 µM (active) | inactive | – | – |
| CN(C/C=C/C#CC(C)(C)C)Cc1cccc2ccccc12 | 3.2% (inactive) | 84.2% (active) | 5.2% (inactive) | -3.9% (inactive) | 82.6% (active) | 121% (active) | 70.1% (active) | 221 (inactive) | 1.03 (inactive) | 1.32 | 1.37 | inactive | – | – | – | inactive | – | – | – | – |
| NC1CCN(c2cccc(Cl)n2)CC1 | -0.7% (inactive) | -6.2% (inactive) | 3.8% (inactive) | 3.8% (inactive) | 14.7% (inactive) | 28.7% (inactive) | -9.7% (inactive) | 216 (inactive) | – | – | – | – | – | – | – | – | – | – | 113% (inactive) | – |
| CCCOc1ccc(C(=O)OCCN(CC)CC)cc1N | 1.5% (inactive) | 47.8% (inactive) | -3.5% (inactive) | -1% (inactive) | 74.2% (active) | 36% (inactive) | 90.1% (active) | 287 (active) | 1.08 (inactive) | 1.2 | 1.3 | – | – | inactive | – | inactive | – | inactive | – | inactive |
| CC(N)C12CC3CC(CC(C3)C1)C2 (centres undefined) | 11% (inactive) | -3.4% (inactive) | 15.2% (inactive) | -0.1% (inactive) | 7.6% (inactive) | 60.8% (active) | 6.65% (inactive) | 212 (inactive) | 0.95 (inactive) | 1.11 | 1.06 | inactive | – | inactive | – | inactive | – | inactive | – | inactive |
| CCN1CCC[C@H]1CNC(=O)c1cc(S(N)(=O)=O)ccc1OC | 1% (inactive) | -4.3% (inactive) | 10.5% (inactive) | -3% (inactive) | -5.3% (inactive) | -4.8% (inactive) | -5.7% (inactive) | 274 (inactive) | – | – | – | – | – | – | – | – | – | – | 123% (inactive) | – |
| Cc1cn([C@H]2C=C[C@@H](CO)O2)c(=O)[nH]c1=O | 4.4% (inactive) | -0.2% (inactive) | -1.6% (inactive) | -0.3% (inactive) | 1.2% (inactive) | -4.8% (inactive) | -8.9% (inactive) | 233 (inactive) | 0.8 (inactive) | 1.35 | 1.09 | inactive | – | – | – | inactive | – | – | – | inactive |
| Cc1cnc(NC(=O)C2=C(O)c3ccccc3S(=O)(=O)N2C)s1 | -1% (inactive) | -14.6% (inactive) | -8.1% (inactive) | -2.4% (inactive) | 19.1% (inactive) | 23.9% (inactive) | 4.7% (active) | 257 (inactive) | 0.91 (inactive) | 1.16 | 1.05 | – | – | inactive | – | inactive | – | inactive | – | inactive |
| NS(=O)(=O)c1cc(C(=O)O)c(NCc2ccco2)cc1Cl | -2% (inactive) | -10.1% (inactive) | 13% (inactive) | 0.9% (inactive) | -10.4% (inactive) | -18% (inactive) | -1.6% (inactive) | 263 (inactive) | 1.08 (inactive) | 1.05 | 1.14 | inactive | – | – | – | – | – | – | – | – |
